The panel holds about 79,000 compounds, 15% with a hit somewhere; the sample as a whole holds those more often. A number with no mark means an inactive call. Active and inactive are the calls of the source. Rule as the data show it: active = growth inhibition above about 70%; inactive = the rest.

Here are results for ten molecules from PubChem BioAssay (NCI).

Experiment [1] in a line: NCI Yeast Anticancer Drug Screen. Data for the rad50 strain (AID 155).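 Also: 0% = growth of vehicle-only cultures of the same strain.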 Particulars: S. cerevisiae rad50 strain growth inhibition, hits give high values. The method, boiled down:
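Yeast carrying a defined DNA repair defect were exposed to test compounds, and growth was compared with vehicle-treated controls to give percent inhibition.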

Experiment [2] in a line: NCI Yeast Anticancer Drug Screen. Data for the mec2-1 strain (AID 157). Particulars: S. cerevisiae mec2-1 strain, hits give high values. The method, boiled down:
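Mutant yeast (mec2-1) grown with compound; growth inhibition relative to vehicle control reported.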

Experiment [3] can be described thus: NCI Yeast Anticancer Drug Screen. Data for the sgs1 mgt1 strain (AID 161).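 Also: 0% = growth of cultures given vehicle only.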 Particulars: S. cerevisiae sgs1 mgt1 strain, hits give high values. The method in brief: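 This yeast growth screen uses a strain with defined DNA-repair lesions; compound-treated growth is compared with vehicle-treated growth.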
Experiment [4] in a line: NCI Yeast Anticancer Drug Screen. Data for the cln2 rad14 strain (AID 165).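 Also: 0% = growth equal to vehicle treated cultures.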 Conditions: S. cerevisiae cln2 rad14 strain, hits give high values. The method, boiled down:
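Readout is yeast growth inhibition versus vehicle-treated controls, using a strain with cln2 and rad14 alterations exposed to compound.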

Experiment [5] can be described thus: NCI Yeast Anticancer Drug Screen. Data for the bub3 strain (AID 167). Conditions: S. cerevisiae bub3 mutant strain, hits give high values. The method, boiled down:
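Compounds were applied to a genetically altered yeast strain carrying a cell-cycle control defect. Growth inhibition was scored against vehicle-treated controls.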

Experiment [6] can be described thus: NCI Yeast Anticancer Drug Screen. Data for the mlh1 rad18 strain (AID 175). Particulars: S. cerevisiae mlh1 rad18 strain growth inhibition, hits give high values. The method, boiled down: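 Genetically defined yeast (DNA repair-deficient) exposed to compounds; growth inhibition determined relative to vehicle.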
The mark [7] stands for this setting: at 5.0 µM (retest, dose inferred, filed as 0.5).
Setting [8] is: at 50.0 µM (retest, dose inferred, filed as 5.0).

Consider `Cc1cc(NCCCCCCCNc2cc(C)nc3cc(N)ccc23)c2ccc(N)cc2n1`, for which the growth inhibition in experiment [1] (setting [7]) is 4%; in experiment [1] (setting [8]), 85% (active); in experiment [1] (at 50.0 µM), 79.6% (active); in experiment [2] (setting [7]) it was -11%; in experiment [2] (setting [8]), 76% (active); in experiment [2] (at 50.0 µM), 85.5% (active). For the same molecule, the growth inhibition in experiment [3] (setting [7]) was 12%; in experiment [3] (setting [8]), 78% (active); in experiment [3] (at 50.0 µM), 86% (active); in experiment [4] (setting [7]), 12%; in experiment [4] (setting [8]), 45%; in experiment [4] (at 50.0 µM) it was 82% (active). The growth inhibition was -12% in experiment [5] (setting [7]); 82% (active) in experiment [5] (setting [8]); 87% (active) in experiment [5] (at 50.0 µM); -3% in experiment [6] (setting [7]); 83% (active) in experiment [6] (setting [8]); 91.5% (active) in experiment [6] (at 50.0 µM).
For `O=C(Nc1ccccc1C(=O)NC(=O)c1ccccc1NC(=O)c1ccccc1)c1ccccc1`, the growth inhibition in experiment [1] (setting [7]) is -4%; in experiment [1] (setting [8]) it was 99% (active); in experiment [1] (at 50.0 µM) it was 58.9%; in experiment [2] (setting [7]), 10%; in experiment [2] (setting [8]) it was 99% (active); in experiment [2] (at 50.0 µM) it was 57.5%. Further, the growth inhibition in experiment [3] (setting [7]) is -2%; in experiment [3] (setting [8]), 99% (active); in experiment [3] (at 50.0 µM) it was 54.8%; in experiment [4] (setting [7]), 4%; in experiment [4] (setting [8]) it was 99% (active); in experiment [4] (at 50.0 µM) it was 40.8%. Further, the growth inhibition is -1% in experiment [5] (setting [7]); 99% (active) in experiment [5] (setting [8]); 46.1% in experiment [5] (at 50.0 µM); 5% in experiment [6] (setting [7]); 99% (active) in experiment [6] (setting [8]); 63.5% in experiment [6] (at 50.0 µM).
Take `O=c1cc(-c2ccccc2)oc2ccc(-c3ccc4oc(-c5ccccc5)cc(=O)c4c3)cc12`: the growth inhibition in experiment [1] (setting [7]) was 8%; in experiment [1] (setting [8]), 40%; in experiment [1] (at 50.0 µM) it was 37.3%; in experiment [2] (setting [7]) it was 7%; in experiment [2] (setting [8]), 16%; in experiment [2] (at 50.0 µM) it was 40.6%. Besides, the growth inhibition in experiment [3] (setting [7]) is -10%; in experiment [3] (setting [8]) it was 82% (active); in experiment [3] (at 50.0 µM), 31.7%; in experiment [4] (setting [7]) it was -1%; in experiment [4] (setting [8]), 39%; in experiment [4] (at 50.0 µM) it was 28.4%. For the same molecule, the growth inhibition in experiment [5] (setting [7]) was 5%; in experiment [5] (setting [8]), 89% (active); in experiment [5] (at 50.0 µM), 59%; in experiment [6] (setting [7]), 13%; in experiment [6] (setting [8]) it was 25%; in experiment [6] (at 50.0 µM) it was 87.8% (active).
For `CN1CCN(CCn2c3c4ccccc4ccc3c3oc(=O)c4ccccc4c32)CC1`, the growth inhibition was 40% in experiment [1] (setting [7]); 95% (active) in experiment [1] (setting [8]); 38.5% in experiment [1] (at 50.0 µM); -13% in experiment [2] (setting [7]); 97% (active) in experiment [2] (setting [8]); 89.7% (active) in experiment [2] (at 50.0 µM). In addition, the growth inhibition is 28% in experiment [3] (setting [7]); 96% (active) in experiment [3] (setting [8]); 91.2% (active) in experiment [3] (at 50.0 µM); 22% in experiment [4] (setting [7]); 92% (active) in experiment [4] (setting [8]); 90.4% (active) in experiment [4] (at 50.0 µM). The growth inhibition in experiment [5] (setting [7]) is 19%; in experiment [5] (setting [8]), 97% (active); in experiment [5] (at 50.0 µM), 91.8% (active); in experiment [6] (setting [7]), 13%; in experiment [6] (setting [8]), 97% (active); in experiment [6] (at 50.0 µM), 90.8% (active).
In the case of `C/C(=N\NC(=S)NNC(=S)N1CCCc2ccccc21)c1ccccn1`, the growth inhibition in experiment [1] (setting [7]) was 3%; in experiment [1] (setting [8]), 96% (active); in experiment [1] (at 50.0 µM) it was 95.9% (active); in experiment [2] (setting [7]), -16%; in experiment [2] (setting [8]), 96% (active); in experiment [2] (at 50.0 µM), 95.7% (active). The growth inhibition in experiment [3] (setting [7]) is 30%; in experiment [3] (setting [8]), 97% (active); in experiment [3] (at 50.0 µM), 96.7% (active); in experiment [4] (setting [7]), -23%; in experiment [4] (setting [8]) it was 96% (active); in experiment [4] (at 50.0 µM), 95.8% (active). The growth inhibition is -6% in experiment [5] (setting [7]); 97% (active) in experiment [5] (setting [8]); 90.7% (active) in experiment [5] (at 50.0 µM); 5% in experiment [6] (setting [7]); 95% (active) in experiment [6] (setting [8]); 95.6% (active) in experiment [6] (at 50.0 µM).
Take `N#CC1(C#N)C(C#N)(C#N)C12CCCCCC2`: the growth inhibition in experiment [1] (setting [7]) was 38%; in experiment [1] (setting [8]) it was 97% (active); in experiment [1] (at 50.0 µM), 98.9% (active); in experiment [2] (setting [7]) it was 32%; in experiment [2] (setting [8]) it was 98% (active); in experiment [2] (at 50.0 µM), 99.3% (active). Moreover, the growth inhibition is 39% in experiment [3] (setting [7]); 99% (active) in experiment [3] (setting [8]); 99.5% (active) in experiment [3] (at 50.0 µM); 13% in experiment [4] (setting [7]); 95% (active) in experiment [4] (setting [8]); 98.7% (active) in experiment [4] (at 50.0 µM). For the same molecule, the growth inhibition in experiment [5] (setting [7]) was 39%; in experiment [5] (setting [8]) it was 83% (active); in experiment [5] (at 50.0 µM), 99% (active); in experiment [6] (setting [7]), 52%; in experiment [6] (setting [8]) it was 98% (active); in experiment [6] (at 50.0 µM) it was 99.2% (active).
`O=[N+]([O-])c1ccc(CC(c2ccc([N+](=O)[O-])cc2)(c2ccc([N+](=O)[O-])cc2)c2ccc([N+](=O)[O-])cc2)cc1`: the growth inhibition in experiment [1] (setting [7]) was 2%; in experiment [1] (setting [8]), -3%; in experiment [1] (at 50.0 µM), 5.05%; in experiment [2] (setting [7]), 1%; in experiment [2] (setting [8]), 1%; in experiment [2] (at 50.0 µM) it was 12.6%. The growth inhibition in experiment [3] (setting [7]) was 1%; in experiment [3] (setting [8]) it was -16%; in experiment [3] (at 50.0 µM), -19.3%; in experiment [4] (setting [7]), 5%; in experiment [4] (setting [8]), -20%; in experiment [4] (at 50.0 µM), 8.7%. Also, the growth inhibition was 5% in experiment [5] (setting [7]); 4% in experiment [5] (setting [8]); 41% in experiment [5] (at 50.0 µM); 0% in experiment [6] (setting [7]); 1% in experiment [6] (setting [8]); 26.9% in experiment [6] (at 50.0 µM).
With `CC(C)(COC(=O)Nc1cccc(Cl)c1)[N+](=O)[O-]`, the growth inhibition in experiment [1] (setting [7]) is 2%; in experiment [1] (setting [8]), 15%; in experiment [1] (at 50.0 µM), 88.3% (active); in experiment [2] (setting [7]) it was -3%; in experiment [2] (setting [8]) it was 6%; in experiment [2] (at 50.0 µM), 5.6%. Besides, the growth inhibition in experiment [3] (setting [7]) was -1%; in experiment [3] (setting [8]), 3%; in experiment [3] (at 50.0 µM), 53.3%; in experiment [4] (setting [7]), -41%; in experiment [4] (setting [8]) it was -3%; in experiment [4] (at 50.0 µM), -33.5%. Further, the growth inhibition was -1% in experiment [5] (setting [7]); 3% in experiment [5] (setting [8]); 65.7% in experiment [5] (at 50.0 µM); -1% in experiment [6] (setting [7]); 6% in experiment [6] (setting [8]); 82.6% (active) in experiment [6] (at 50.0 µM).
As to `C1CNC(CCNCCSCCNCCC2=NCCN2)=N1`, the growth inhibition was 10% in experiment [1] (setting [7]); 90% (active) in experiment [1] (setting [8]); 95.1% (active) in experiment [1] (at 50.0 µM); 1% in experiment [2] (setting [7]); 75% (active) in experiment [2] (setting [8]); 84.2% (active) in experiment [2] (at 50.0 µM). The growth inhibition in experiment [3] (setting [7]) is 5%; in experiment [3] (setting [8]), 87% (active); in experiment [3] (at 50.0 µM) it was 91.9% (active); in experiment [4] (setting [7]), 5%; in experiment [4] (setting [8]) it was 72% (active); in experiment [4] (at 50.0 µM) it was 83.2% (active). In addition, the growth inhibition is -2% in experiment [5] (setting [7]); 89% (active) in experiment [5] (setting [8]); 93.5% (active) in experiment [5] (at 50.0 µM); 1% in experiment [6] (setting [7]); 91% (active) in experiment [6] (setting [8]); 94.3% (active) in experiment [6] (at 50.0 µM).
As to `Cc1ccc(S(=O)(=O)NC(Cc2ccccc2)C(=O)CCl)cc1` (stereo not given), the growth inhibition in experiment [1] (setting [7]) was 61%; in experiment [1] (setting [8]) it was 99% (active); in experiment [1] (at 50.0 µM) it was 89.9% (active); in experiment [2] (setting [7]), 66%; in experiment [2] (setting [8]), 99% (active); in experiment [2] (at 50.0 µM) it was 92.8% (active). In addition, the growth inhibition was 74% (active) in experiment [3] (setting [7]); 98% (active) in experiment [3] (setting [8]); 88.8% (active) in experiment [3] (at 50.0 µM); 44% in experiment [4] (setting [7]); 88% (active) in experiment [4] (setting [8]); 84.8% (active) in experiment [4] (at 50.0 µM). Moreover, the growth inhibition in experiment [5] (setting [7]) is 79% (active); in experiment [5] (setting [8]) it was 99% (active); in experiment [5] (at 50.0 µM), 84.5% (active); in experiment [6] (setting [7]) it was 86% (active); in experiment [6] (setting [8]), 98% (active); in experiment [6] (at 50.0 µM), 84.7% (active).
